Inconclusive results are not listed. Calls of active or inactive are those of the source. Rule for the calls, unless noted: active = hit-call score of the fitted dose curve at least 0.9, where 1 is the maximum; inactive = score below 0.9.
What was measured:
[1] = ATG_PBREM_CIS: Attagene CIS-FACTORIAL HepG2 Assay for human Phenobarbital-responsive Enhancer Module (PBREM) (AID 2282955); conditions: HepG2 PBREM cis-reporter, Attagene multiplexed transcription; actives raise or lower the signal
How it was run: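 After a 24 h incubation with test chemical, transfected HepG2 cells yield total RNA; reporter-specific RT-PCR products are fluorescently labelled, HpaI-digested and resolved by capillary electrophoresis against ROX size standards.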

[2] = target: Paired box protein Pax-6 (Homo sapiens) (UniProt P26367); assay: ATG_Pax6_CIS: Attagene CIS-FACTORIAL HepG2 Assay for human Paired Box 6 (PAX6) (AID 2282956); conditions: HepG2 CIS-FACTORIAL PAX6 reporter transcription, RNA readout; actives raise or lower the signal
How it was run: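 Fluorescent RT-PCR products separated by capillary electrophoresis report PAX6-linked promoter mRNA in HepG2 cells 24 h post-dose. Curves fitted bidirectionally, DMSO as negative control.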

[3] = ATG_PXRE_CIS: Attagene CIS-FACTORIAL HepG2 Assay for human Pregnane X Receptor Element (PXRE) (AID 2282957); conditions: HepG2 Attagene CIS-FACTORIAL PXRE reporter, mRNA; actives raise or lower the signal
How it was run: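 Reporter transcripts under endogenous PXR-responsive cis-regulation quantified from total RNA of transfected HepG2 cells 24 h post-dosing, via RT-PCR with fluorescent primer extension and capillary electrophoresis. Gain or loss of signal fitted against DMSO baseline.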

[4] = ATG_PPRE_CIS: Attagene CIS-FACTORIAL HepG2 Assay for human Peroxisome Proliferator-activated Response Element (PPRE) (AID 2282958); conditions: HepG2 PPRE cis-element reporter, Attagene transcription factor profiling; actives raise or lower the signal
How it was run: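 Multiplexed reporter transcription units under cis-regulatory promoters were transfected into HepG2 cells to capture endogenous factor activity. A 24 h incubation preceded RNA isolation and fluorescent RT-PCR fragment analysis.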

[5] = ATG_RORE_CIS: Attagene CIS-FACTORIAL HepG2 Assay for human RAR-related Orphan Receptor Element (RORE) (AID 2282959); conditions: HepG2 Attagene cis-factorial RORE reporter, mRNA; actives raise or lower the signal
How it was run: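 Fluorescence intensity of reporter-specific cDNA fragments, separated by capillary electrophoresis, gives the signal. Source: HepG2 liver cells transiently transfected with cis-element reporters and exposed 24 h; DMSO-normalized bidirectional fit.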

[6] = ATG_Sox_CIS: Attagene CIS-FACTORIAL HepG2 Assay for human SRY-box transcription factor (SOX) (AID 2282960); conditions: HepG2 Attagene cis-factorial SOX reporter, mRNA; actives raise or lower the signal
How it was run: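 After 24 h of chemical treatment, transfected HepG2 reporter cells are lysed for total RNA. Transcript levels come from RT-PCR with labelled primer extension and capillary electrophoresis, analysed bidirectionally versus DMSO.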

[7] = target: Transcription factor Sp1 (Homo sapiens) (UniProt P08047); assay: ATG_Sp1_CIS: Attagene CIS-FACTORIAL HepG2 Assay for human Specificity Protein 1 (Sp1) (AID 2282961); conditions: HepG2 Sp1 cis-reporter transcription, actives raise or lower the signal
How it was run: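 Sp1-driven reporter mRNA, read as capillary electrophoresis fluorescence after RT-PCR, in transiently transfected HepG2 cells dosed for 24 h; signal change in either direction relative to DMSO.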

[8] = ATG_SREBP_CIS: Attagene CIS-FACTORIAL HepG2 Assay for human Sterol Regulatory Element Binding (SREBP) (AID 2282962); conditions: HepG2 Attagene cis-factorial SREBP reporter, mRNA; actives raise or lower the signal
How it was run: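 Endogenous factor activity is measured in HepG2 through multiplexed reporter units under cis-element control. Following a 24 h incubation, reporter transcripts are reverse-transcribed, PCR-amplified and sized by capillary electrophoresis; activity is fitted in both directions relative to DMSO.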

[9] = target: Signal transducer and activator of transcription 3 (Homo sapiens) (UniProt P40763); assay: ATG_STAT3_CIS: Attagene CIS-FACTORIAL HepG2 Assay for human Signal Transducer and Activator of Transcription 3 (STAT3) (AID 2282963); conditions: HepG2, Attagene cis-factorial STAT3 reporter transcription; actives raise or lower the signal
How it was run: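 HepG2, MRTU-transfected, 24 h dosing. RNA → RT → PCR → FAM label → HpaI → CE. Bidirectional fit vs DMSO.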

[10] = ATG_TA_CIS: Attagene CIS-FACTORIAL HepG2 Assay for human TA Basal Promoter (AID 2282964); conditions: HepG2 Attagene CIS-factorial TA basal promoter reporter; actives raise or lower the signal
How it was run: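 Steps: transfect HepG2 with MRTUs; dose 24 h; isolate RNA, DNase-treat, reverse-transcribe; PCR and FAM-label reporter cDNA; digest with HpaI 2h at 37 C; run capillary electrophoresis. Activity fitted both directions against DMSO.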

[11] = ATG_TCF_b_cat_CIS: Attagene CIS-FACTORIAL HepG2 Assay for human T-Cell-Factor with beta-catenin (TCF/b-cat) (AID 2282965); conditions: HepG2 TCF/beta-catenin cis-reporter transcription, actives raise or lower the signal
How it was run: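 Using capillary electrophoresis as the read-out, labelled reporter cDNA fragments from transiently transfected HepG2 were sized and quantified. Exposure lasted 24 hours; activity in either direction was referenced to DMSO.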

[12] = ATG_TAL_CIS: Attagene CIS-FACTORIAL HepG2 Assay for human TAL Basal Promoter (AID 2282966); conditions: HepG2 Attagene cis-factorial TAL promoter reporter; actives raise or lower the signal;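 note: background control endpoint measuring basal TAL promoter reporter mRNA not a specific factor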
How it was run: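 Background-control endpoint: basal TAL promoter reporter transcripts in transiently transfected HepG2, measured 24 h after dosing. Read-out by RT-PCR with fluorescent primer extension and capillary electrophoresis; gain or loss of signal fitted relative to DMSO.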

[13] = ATG_TGFb_CIS: Attagene CIS-FACTORIAL HepG2 Assay for human Transforming Growth Factor (TGF) (AID 2282967); conditions: HepG2 Attagene CIS TGFb reporter, mRNA transcription; actives raise or lower the signal
How it was run: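 Cells were dosed for 24 hours, after which total RNA was reverse-transcribed and reporter sequences amplified, labeled and sized by capillary electrophoresis. Activity was fitted in both directions against DMSO.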

[14] = target: Nuclear receptor subfamily 1 group I member 3 (Homo sapiens) (UniProt Q14994); assay: ATG_CAR_TRANS: Attagene TRANS-FACTORIAL HepG2 Assay for human Constitutive Androstane Receptor (CAR) (AID 2282969; active = hit-call score of the fitted dose curve at least 0.9, where 1 is the maximum;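 note: activators raise reporter mRNA above DMSO so AC50 marks induction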); conditions: HepG2 Attagene TRANS-FACTORIAL CAR reporter
How it was run: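 Steps: transient transfection of HepG2 with multiple GAL4-UAS reporter units; 24 h compound incubation; RNA isolation, RT-PCR, 6-FAM primer extension, HpaI digest; capillary electrophoresis. Gain-of-signal relative to DMSO negative control.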

[15] = target: Estrogen receptor (Homo sapiens) (UniProt P03372); assay: ATG_ERa_TRANS: Attagene TRANS-FACTORIAL HepG2 Assay for human Estrogen Receptor alpha (ERa) (AID 2282970; active = hit-call score of the fitted dose curve at least 0.9, where 1 is the maximum); conditions: HepG2 Attagene TRANS ERa GAL4 reporter, mRNA
How it was run: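 Reporter transcripts were measured 24 h after dosing by RT-PCR with fluorescent primer extension and capillary electrophoresis. The system is transiently transfected HepG2 expressing exogenous NR-Gal4 chimeras driving GAL4-UAS reporters; DMSO is the baseline.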

[16] = target: X-box-binding protein 1 (Homo sapiens) (UniProt P17861); assay: ATG_Xbp1_CIS: Attagene CIS-FACTORIAL HepG2 Assay for human X-box Binding Protein 1 (XBP1) (AID 2282972); conditions: HepG2 XBP1 cis-element reporter, Attagene multiplex; actives raise or lower the signal
How it was run: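 Multiplexed cis-reporter readout in transfected HepG2 liver cells. Exposure lasted 24 hours. Activity in either direction was fitted against DMSO as negative control and baseline.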

[17] = ATG_GAL4_TRANS: Attagene TRANS-FACTORIAL HepG2 Assay for GAL4 (Internal Marker) (AID 2282976; active = hit-call score of the fitted dose curve at least 0.9, where 1 is the maximum); conditions: HepG2 Attagene TRANS GAL4 internal marker reporter
How it was run: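 In transfected human HepG2 liver cells dosed 24 h, GAL4 reporter mRNA serves as a baseline marker. Detection by RT-PCR with fluorescent capillary electrophoresis, activity fitted upward relative to DMSO.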

[18] = target: Estrogen-related receptor gamma (Homo sapiens) (UniProt P62508); assay: ATG_ERRg_TRANS: Attagene TRANS-FACTORIAL HepG2 Assay for human Estrogen-Related Receptor gamma (ERRg) (AID 2282977; active = hit-call score of the fitted dose curve at least 0.9, where 1 is the maximum;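 note: hits increase reporter signal over DMSO so potencies reflect activators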); conditions: HepG2 Attagene TRANS reporter, ERRg transactivation
How it was run: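 Exogenous NR-Gal4 chimera activity measured as reporter transcript induction after 24 h in transiently transfected HepG2 cells. RNA reverse-transcribed, PCR-amplified, 6-FAM-labelled and resolved by capillary electrophoresis; increase over DMSO baseline.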

[19] = ATG_M_19_TRANS: Attagene TRANS-FACTORIAL HepG2 Assay for M19 Transcription Factor (Internal Marker) (AID 2282974; active = hit-call score of the fitted dose curve at least 0.9, where 1 is the maximum); conditions: HepG2 Attagene TRANS-FACTORIAL M19 internal marker reporter
How it was run: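 Measured here: internal-marker reporter transcript from HepG2 cells transfected with MRTUs, harvested at 24 h. cDNA PCR products were 6-FAM labelled by primer extension, cut with HpaI for 2 h at 37 C, and resolved by CE.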

Sequence of Estrogen receptor (Homo sapiens) (P03372 whole entry, looked up, the tested form may be a part): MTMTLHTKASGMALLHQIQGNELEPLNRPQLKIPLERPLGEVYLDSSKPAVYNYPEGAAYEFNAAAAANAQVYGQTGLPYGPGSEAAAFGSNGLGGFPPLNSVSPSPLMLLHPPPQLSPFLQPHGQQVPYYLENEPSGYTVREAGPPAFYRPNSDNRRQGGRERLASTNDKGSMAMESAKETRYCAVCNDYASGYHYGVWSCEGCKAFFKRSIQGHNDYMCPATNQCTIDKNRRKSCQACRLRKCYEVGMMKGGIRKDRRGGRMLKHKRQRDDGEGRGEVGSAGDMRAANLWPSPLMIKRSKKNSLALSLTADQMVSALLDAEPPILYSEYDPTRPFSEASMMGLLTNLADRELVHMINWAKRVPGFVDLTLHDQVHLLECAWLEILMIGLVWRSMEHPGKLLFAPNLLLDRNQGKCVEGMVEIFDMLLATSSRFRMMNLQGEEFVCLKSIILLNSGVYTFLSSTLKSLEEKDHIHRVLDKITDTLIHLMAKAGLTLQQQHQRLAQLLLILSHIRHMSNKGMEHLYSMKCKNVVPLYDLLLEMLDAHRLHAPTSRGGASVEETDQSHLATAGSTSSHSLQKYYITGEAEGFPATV
Sequence of X-box-binding protein 1 (Homo sapiens) (P17861 whole entry, looked up): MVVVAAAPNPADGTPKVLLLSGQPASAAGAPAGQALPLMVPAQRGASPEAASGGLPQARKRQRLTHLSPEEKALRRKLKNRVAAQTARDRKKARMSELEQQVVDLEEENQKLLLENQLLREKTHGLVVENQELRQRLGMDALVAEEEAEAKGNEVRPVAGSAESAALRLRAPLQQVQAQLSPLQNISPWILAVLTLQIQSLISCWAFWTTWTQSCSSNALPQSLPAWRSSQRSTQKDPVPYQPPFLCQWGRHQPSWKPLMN
Sequence of Nuclear receptor subfamily 1 group I member 3 (Homo sapiens) (Q14994 whole entry, looked up, the tested form may be a part): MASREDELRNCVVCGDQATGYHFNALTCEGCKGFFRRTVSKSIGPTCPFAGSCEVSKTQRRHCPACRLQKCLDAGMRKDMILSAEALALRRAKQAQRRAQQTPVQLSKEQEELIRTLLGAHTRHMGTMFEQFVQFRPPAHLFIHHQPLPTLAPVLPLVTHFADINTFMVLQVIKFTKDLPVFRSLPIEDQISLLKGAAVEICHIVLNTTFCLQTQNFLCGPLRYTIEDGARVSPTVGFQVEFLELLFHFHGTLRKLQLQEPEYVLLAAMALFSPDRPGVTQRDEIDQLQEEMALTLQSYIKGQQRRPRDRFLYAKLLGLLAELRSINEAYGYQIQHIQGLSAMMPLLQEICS
Sequence of Transcription factor Sp1 (Homo sapiens) (P08047 whole entry, looked up): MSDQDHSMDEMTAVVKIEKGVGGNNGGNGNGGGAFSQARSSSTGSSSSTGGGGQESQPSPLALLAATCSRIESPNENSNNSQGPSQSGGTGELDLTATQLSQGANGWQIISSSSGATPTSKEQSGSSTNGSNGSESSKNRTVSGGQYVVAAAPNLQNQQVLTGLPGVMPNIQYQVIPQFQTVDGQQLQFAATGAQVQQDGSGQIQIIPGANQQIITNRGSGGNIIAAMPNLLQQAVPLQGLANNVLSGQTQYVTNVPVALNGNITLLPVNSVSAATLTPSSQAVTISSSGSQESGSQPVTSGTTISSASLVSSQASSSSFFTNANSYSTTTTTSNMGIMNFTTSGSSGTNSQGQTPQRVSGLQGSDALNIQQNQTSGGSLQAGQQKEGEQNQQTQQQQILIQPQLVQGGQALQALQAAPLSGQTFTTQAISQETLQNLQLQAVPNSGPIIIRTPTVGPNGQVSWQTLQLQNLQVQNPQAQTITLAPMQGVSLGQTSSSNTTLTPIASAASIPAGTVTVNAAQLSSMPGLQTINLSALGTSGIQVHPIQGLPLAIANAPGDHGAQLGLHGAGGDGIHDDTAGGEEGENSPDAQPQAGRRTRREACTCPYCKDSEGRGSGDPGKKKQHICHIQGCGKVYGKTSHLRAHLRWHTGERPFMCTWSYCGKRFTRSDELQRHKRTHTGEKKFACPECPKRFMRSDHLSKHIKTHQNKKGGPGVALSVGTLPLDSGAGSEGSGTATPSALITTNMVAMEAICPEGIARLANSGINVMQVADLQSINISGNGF
Sequence of Estrogen-related receptor gamma (Homo sapiens) (P62508 whole entry, looked up, the tested form may be a part): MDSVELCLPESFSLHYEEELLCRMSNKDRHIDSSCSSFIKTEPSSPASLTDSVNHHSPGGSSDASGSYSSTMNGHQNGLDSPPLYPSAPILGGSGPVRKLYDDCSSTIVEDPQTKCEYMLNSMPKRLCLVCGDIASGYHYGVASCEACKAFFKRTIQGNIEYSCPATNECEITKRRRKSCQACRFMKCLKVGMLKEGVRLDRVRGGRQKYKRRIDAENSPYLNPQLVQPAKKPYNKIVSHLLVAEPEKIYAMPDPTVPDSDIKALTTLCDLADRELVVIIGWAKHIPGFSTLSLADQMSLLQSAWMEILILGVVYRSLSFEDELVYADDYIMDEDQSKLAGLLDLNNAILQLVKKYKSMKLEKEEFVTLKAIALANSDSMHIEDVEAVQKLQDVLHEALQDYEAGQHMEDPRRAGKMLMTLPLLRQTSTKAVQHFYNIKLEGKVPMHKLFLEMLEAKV
Sequence of Signal transducer and activator of transcription 3 (Homo sapiens) (P40763 whole entry, looked up): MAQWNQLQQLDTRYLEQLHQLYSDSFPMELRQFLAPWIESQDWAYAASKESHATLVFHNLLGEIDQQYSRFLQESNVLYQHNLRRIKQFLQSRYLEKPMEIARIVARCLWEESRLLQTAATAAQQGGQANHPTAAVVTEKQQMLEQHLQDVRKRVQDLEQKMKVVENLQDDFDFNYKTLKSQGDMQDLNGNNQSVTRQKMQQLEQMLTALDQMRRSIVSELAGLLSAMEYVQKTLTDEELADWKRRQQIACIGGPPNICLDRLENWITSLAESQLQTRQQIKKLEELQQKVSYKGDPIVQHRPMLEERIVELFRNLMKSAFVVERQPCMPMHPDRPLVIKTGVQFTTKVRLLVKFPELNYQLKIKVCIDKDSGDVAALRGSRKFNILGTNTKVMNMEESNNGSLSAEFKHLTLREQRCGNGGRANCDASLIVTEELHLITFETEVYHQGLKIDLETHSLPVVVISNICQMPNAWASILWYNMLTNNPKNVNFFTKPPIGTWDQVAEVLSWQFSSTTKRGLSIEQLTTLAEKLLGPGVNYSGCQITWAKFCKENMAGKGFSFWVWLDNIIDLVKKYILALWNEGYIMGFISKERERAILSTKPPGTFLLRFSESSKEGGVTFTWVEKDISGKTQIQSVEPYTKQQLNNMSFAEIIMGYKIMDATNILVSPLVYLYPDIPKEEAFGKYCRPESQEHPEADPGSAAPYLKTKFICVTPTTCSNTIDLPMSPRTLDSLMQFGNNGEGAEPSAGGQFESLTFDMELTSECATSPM
Sequence of Paired box protein Pax-6 (Homo sapiens) (P26367 whole entry, looked up): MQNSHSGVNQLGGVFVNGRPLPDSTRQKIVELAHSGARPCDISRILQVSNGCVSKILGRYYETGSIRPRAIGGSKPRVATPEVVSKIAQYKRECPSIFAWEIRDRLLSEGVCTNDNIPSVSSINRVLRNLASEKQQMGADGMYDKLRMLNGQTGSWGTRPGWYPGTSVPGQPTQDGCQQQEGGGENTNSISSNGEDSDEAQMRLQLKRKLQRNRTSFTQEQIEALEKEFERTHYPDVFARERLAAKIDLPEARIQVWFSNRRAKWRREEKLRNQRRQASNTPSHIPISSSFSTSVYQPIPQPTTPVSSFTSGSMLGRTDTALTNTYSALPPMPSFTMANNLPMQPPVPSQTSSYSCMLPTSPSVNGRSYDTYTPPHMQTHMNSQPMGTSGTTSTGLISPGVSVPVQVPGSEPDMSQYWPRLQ

COC(=O)N(OC)c1ccccc1COc1ccn(-c2ccc(Cl)cc2)n1
AC50 [1]: 1.67 µM (active) | outcome [2]: inactive | AC50 [3]: 1.28 µM (active) | AC50 [4]: 0.343 µM (active) | AC50 [5]: 2.2 µM (active) | outcome [6]: inactive | outcome [7]: inactive | outcome [8]: inactive | outcome [9]: inactive | outcome [10]: inactive | outcome [11]: inactive | outcome [12]: inactive | outcome [13]: inactive | outcome [14]: inactive | outcome [15]: inactive | outcome [16]: inactive | outcome [17]: inactive | outcome [18]: inactive

N#CC(CCc1ccc(Cl)cc1)(Cn1cncn1)c1ccccc1 (stereo not drawn)
outcome [1]: inactive | outcome [2]: inactive | AC50 [3]: 1.5 µM (active) | outcome [4]: inactive | outcome [5]: inactive | outcome [6]: inactive | outcome [7]: inactive | AC50 [8]: 8.22 µM (active) | outcome [9]: inactive | AC50 [10]: 16.9 µM (active) | outcome [11]: inactive | outcome [12]: inactive | outcome [13]: inactive | outcome [15]: inactive | outcome [16]: inactive | outcome [19]: inactive | outcome [18]: inactive

N#Cc1cc(Br)c(O)c(Br)c1
outcome [1]: inactive | outcome [2]: inactive | AC50 [3]: 18.4 µM (active) | AC50 [4]: 21.1 µM (active) | AC50 [5]: 50 µM (active) | outcome [6]: inactive | outcome [7]: inactive | outcome [8]: inactive | outcome [9]: inactive | outcome [10]: inactive | outcome [11]: inactive | outcome [12]: inactive | outcome [13]: inactive | outcome [15]: inactive | AC50 [16]: 31.6 µM (active) | outcome [19]: inactive | outcome [18]: inactive

O=C(O)c1nc(Cl)ccc1Cl
outcome [2]: inactive | outcome [3]: inactive | outcome [5]: inactive | outcome [6]: inactive | outcome [7]: inactive | outcome [8]: inactive | outcome [9]: inactive | outcome [10]: inactive | outcome [11]: inactive | outcome [12]: inactive | outcome [13]: inactive | outcome [15]: inactive | outcome [16]: inactive | outcome [19]: inactive

CCNc1nc(Cl)nc(NCC)n1
outcome [1]: inactive | outcome [2]: inactive | AC50 [3]: 32.7 µM (active) | outcome [5]: inactive | outcome [6]: inactive | outcome [7]: inactive | outcome [8]: inactive | outcome [9]: inactive | outcome [10]: inactive | outcome [11]: inactive | outcome [12]: inactive | outcome [13]: inactive | outcome [14]: inactive | outcome [16]: inactive | outcome [19]: inactive | outcome [18]: inactive

CNC(=O)ON=CC(C)(C)SC
outcome [1]: inactive | outcome [2]: inactive | outcome [3]: inactive | outcome [4]: inactive | outcome [5]: inactive | outcome [6]: inactive | outcome [7]: inactive | outcome [8]: inactive | outcome [9]: inactive | outcome [10]: inactive | outcome [11]: inactive | outcome [12]: inactive | outcome [13]: inactive | outcome [15]: inactive | outcome [16]: inactive | outcome [19]: inactive | outcome [17]: inactive | outcome [18]: inactive

CCOP(=S)(OCC)SCn1c(=O)oc2cc(Cl)ccc21
AC50 [1]: 7.17 µM (active) | outcome [2]: inactive | AC50 [3]: 2.21 µM (active) | outcome [5]: inactive | outcome [6]: inactive | outcome [7]: inactive | outcome [8]: inactive | outcome [9]: inactive | outcome [10]: inactive | outcome [11]: inactive | outcome [12]: inactive | outcome [13]: inactive | outcome [14]: inactive | AC50 [15]: 29.9 µM (active) | outcome [16]: inactive | outcome [19]: inactive | outcome [17]: inactive

CN(C)C(=S)SSC(=S)N(C)C
outcome [1]: inactive | outcome [2]: inactive | outcome [3]: inactive | outcome [4]: inactive | outcome [5]: inactive | outcome [6]: inactive | outcome [7]: inactive | outcome [8]: inactive | outcome [9]: inactive | outcome [10]: inactive | outcome [11]: inactive | outcome [12]: inactive | outcome [13]: inactive | outcome [15]: inactive | outcome [16]: inactive | outcome [19]: inactive

— PubChem BioAssay (EPA / NIEHS)
